Read-out in assay [1]: Intercellular Adhesion Molecule 1 (ICAM1), ICAM1 (gene 3383)
As to the kind of experiment: BSK_3C_ICAM1: BioMAP Diversity Plus: 3C Assay for Intercellular Adhesion Molecule 1 (ICAM1) Biomarker Activity (AID 2283003; active means hit-call score of the fitted dose curve at least 0.9, where 1 is the maximum; inactive means score below 0.9). To be noted: primary human endothelial cells (HUVEC); actives raise or lower the signal. Summed up:
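ELISA read-out of ICAM-1; HUVEC (primary human), 3C system, 24 h post-dosing; bidirectional fit vs DMSO baseline.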

Assay [2] has as its target human RAR-related Orphan Receptor beta (RORb), RORB (gene 6096) (UniProt Q92753). As to the kind of experiment: ATG_RORb_TRANS: Attagene TRANS-FACTORIAL HepG2 Assay for human RAR-related Orphan Receptor beta (RORb) (AID 2283010). Summed up: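 HepG2, transient MRTU transfection (GAL4-UAS reporters, exogenous NR-Gal4 chimeras); 24 h compound exposure; total RNA → RT-PCR → 6-FAM primer extension → HpaI digest → CE fluorescence. Positive direction vs DMSO baseline.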

The target of assay [3] is Retinoic acid receptor RXR-alpha (Homo sapiens) (UniProt P19793). As to the kind of experiment: ATG_RXRa_TRANS: Attagene TRANS-FACTORIAL HepG2 Assay for human Retinoid X Receptor alpha (RXRa) (AID 2283012). A digest of the protocol: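 Read-out: fluorescent reporter-transcript fragments quantified by capillary electrophoresis after RT-PCR. Transiently transfected HepG2 cells carrying GAL4-UAS reporters and NR-GAL4 chimeras were exposed to chemical for 24 h; activity scored as increase over DMSO.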
Retinoic acid receptor RXR-alpha (Homo sapiens), sequence (P19793 whole entry, looked up, the tested form may be a part): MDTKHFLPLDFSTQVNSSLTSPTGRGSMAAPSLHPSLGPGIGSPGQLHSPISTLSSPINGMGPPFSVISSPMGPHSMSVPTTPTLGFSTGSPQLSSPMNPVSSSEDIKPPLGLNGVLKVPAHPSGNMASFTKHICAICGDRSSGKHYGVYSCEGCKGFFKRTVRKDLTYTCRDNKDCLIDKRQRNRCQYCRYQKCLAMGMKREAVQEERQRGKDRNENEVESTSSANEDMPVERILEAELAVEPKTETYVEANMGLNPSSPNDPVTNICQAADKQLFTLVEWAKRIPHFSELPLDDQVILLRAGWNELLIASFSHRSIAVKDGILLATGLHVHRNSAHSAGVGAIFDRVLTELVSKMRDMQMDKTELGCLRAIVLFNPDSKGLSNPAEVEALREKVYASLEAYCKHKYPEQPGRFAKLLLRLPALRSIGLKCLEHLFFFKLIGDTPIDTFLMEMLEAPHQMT

Assay [4] addresses Peroxisome proliferator-activated receptor gamma (Homo sapiens) (UniProt P37231). As to the kind of experiment: ATG_PPARg_TRANS: Attagene TRANS-FACTORIAL HepG2 Assay for human Peroxisome Proliferator-activated Receptor-gamma (PPARg) (AID 2283007). Summed up: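 HepG2 cells transiently transfected with multiplexed GAL4-UAS reporter units and exogenous chimeric NR-Gal4 proteins; reporter mRNA quantified after 24 h compound exposure by RT-PCR, fluorescent labelling, HpaI digestion and capillary electrophoresis; gain-of-signal fitted versus DMSO baseline.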

The target in assay [5] is Nuclear receptor subfamily 1 group I member 2 (Homo sapiens) (UniProt O75469). As to the kind of experiment: ATG_PXR_TRANS: Attagene TRANS-FACTORIAL HepG2 Assay for human Pregnane X Receptor (PXR) (AID 2283008). Summed up:
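Multiplexed TRANS reporter panel in HepG2; this component tracks PXR-Gal4-driven reporter mRNA after 24 h dosing, measured by RT-PCR with capillary electrophoresis fluorescence, fitted against DMSO.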

The target of assay [6] is human Retinoic Acid Receptor beta (RARb), RARB (gene 5915) (UniProt P10826). As to the kind of experiment: ATG_RARb_TRANS: Attagene TRANS-FACTORIAL HepG2 Assay for human Retinoic Acid Receptor beta (AID 2283004). A digest of the protocol:
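HepG2, transient MRTU transfection, NR–Gal4 chimera, 24 h treatment; RT-PCR plus CE fluorescence detection of reporter mRNA; gain of signal vs DMSO.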

For assay [7], the target named is human RAR-related Orphan Receptor gamma (RORg), RORC (gene 6097) (UniProt P51449). The assay can be described thus: ATG_RORg_TRANS: Attagene TRANS-FACTORIAL HepG2 Assay for human RAR-related Orphan Receptor gamma (RORg) (AID 2283011). A digest of the protocol:
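Activity is scored as increase in GAL4-UAS reporter mRNA over DMSO, detected by fluorescent RT-PCR and capillary electrophoresis in HepG2 cells transiently expressing a RORg-Gal4 chimera, 24 h after dosing.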

Assay [8] concerns the target human Retinoic Acid Receptor gamma (RARg), RARG (gene 5916) (UniProt P13631). As to the kind of experiment: ATG_RARg_TRANS: Attagene TRANS-FACTORIAL HepG2 Assay for human Retinoic Acid Receptor gamma (RARg) (AID 2283009). Summed up: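 Readout: reporter transcript levels via RT-PCR, 6-FAM primer-extension labelling, HpaI digestion and capillary electrophoresis. Cells: HepG2 carrying transfected RARg-GAL4 chimera plus UAS reporter set. Dosing 24 h; DMSO negative control.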

For assay [9], the target named is Retinoic acid receptor alpha (Homo sapiens) (UniProt P10276). As to the kind of experiment: ATG_RARa_TRANS: Attagene TRANS-FACTORIAL HepG2 Assay for human Retinoic Acid Receptor alpha (RARa) (AID 2283005). Summed up: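 HepG2 cells transiently transfected with multiple reporter units expressing chimeric RARα-GAL4 fusion, with GAL4-UAS-driven reporters. After 24 h compound exposure, reporter mRNA induction quantified by RT-PCR and capillary electrophoresis with fluorescent labeling; gain-of-signal fitted relative to DMSO control.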
Retinoic acid receptor alpha (Homo sapiens), sequence (P10276 whole entry, looked up, the tested form may be a part): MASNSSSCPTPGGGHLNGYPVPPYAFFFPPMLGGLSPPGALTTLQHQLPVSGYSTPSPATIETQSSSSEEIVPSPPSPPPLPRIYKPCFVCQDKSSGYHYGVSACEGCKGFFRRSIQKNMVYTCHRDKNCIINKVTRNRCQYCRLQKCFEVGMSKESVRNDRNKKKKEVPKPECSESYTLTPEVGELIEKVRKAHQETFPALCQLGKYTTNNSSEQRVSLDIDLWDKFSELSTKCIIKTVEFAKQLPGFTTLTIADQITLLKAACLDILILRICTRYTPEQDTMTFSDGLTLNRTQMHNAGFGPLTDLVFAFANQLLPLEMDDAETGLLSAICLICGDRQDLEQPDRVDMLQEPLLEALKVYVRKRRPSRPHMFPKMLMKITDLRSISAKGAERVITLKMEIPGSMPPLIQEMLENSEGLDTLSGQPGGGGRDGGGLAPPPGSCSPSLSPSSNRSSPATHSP

Records with an inconclusive call do not appear. Activity calls are given as the source filed them. How the source made its calls, unless noted: active means hit-call score of the fitted dose curve at least 0.9, where 1 is the maximum; inconclusive means response in the unintended direction; inactive means score below 0.9.

Our source for the outcome and AC50 values is PubChem BioAssay (EPA / NIEHS).

human Retinoic Acid Receptor gamma (RARg), RARG (gene 5916), sequence (P13631 whole entry, looked up, the tested form may be a part): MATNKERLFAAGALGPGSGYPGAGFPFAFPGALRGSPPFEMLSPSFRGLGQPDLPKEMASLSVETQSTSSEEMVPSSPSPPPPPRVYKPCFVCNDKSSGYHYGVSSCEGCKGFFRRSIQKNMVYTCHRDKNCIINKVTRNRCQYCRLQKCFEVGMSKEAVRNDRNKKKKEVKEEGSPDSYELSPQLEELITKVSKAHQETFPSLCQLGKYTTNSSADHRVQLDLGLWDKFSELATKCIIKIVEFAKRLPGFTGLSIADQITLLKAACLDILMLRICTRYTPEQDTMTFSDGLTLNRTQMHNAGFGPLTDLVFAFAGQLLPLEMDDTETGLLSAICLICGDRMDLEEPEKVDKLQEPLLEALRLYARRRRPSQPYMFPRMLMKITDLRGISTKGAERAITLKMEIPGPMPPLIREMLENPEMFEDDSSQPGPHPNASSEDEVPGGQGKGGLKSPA
Peroxisome proliferator-activated receptor gamma (Homo sapiens), sequence (P37231 whole entry, looked up, the tested form may be a part): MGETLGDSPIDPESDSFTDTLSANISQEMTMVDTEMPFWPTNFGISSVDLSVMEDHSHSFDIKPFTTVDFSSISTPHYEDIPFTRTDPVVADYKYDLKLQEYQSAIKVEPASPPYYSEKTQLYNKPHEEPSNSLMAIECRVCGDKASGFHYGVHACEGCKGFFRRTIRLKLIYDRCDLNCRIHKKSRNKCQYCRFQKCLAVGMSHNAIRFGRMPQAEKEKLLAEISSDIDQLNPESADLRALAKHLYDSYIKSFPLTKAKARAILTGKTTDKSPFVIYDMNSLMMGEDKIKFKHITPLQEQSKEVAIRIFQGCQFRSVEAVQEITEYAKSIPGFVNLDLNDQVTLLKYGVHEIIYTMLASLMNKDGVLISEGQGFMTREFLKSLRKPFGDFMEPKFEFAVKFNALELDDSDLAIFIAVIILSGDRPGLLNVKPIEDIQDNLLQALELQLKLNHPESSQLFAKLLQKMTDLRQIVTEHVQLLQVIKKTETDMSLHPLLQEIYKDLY
human RAR-related Orphan Receptor beta (RORb), RORB (gene 6096), sequence (Q92753 whole entry, looked up, the tested form may be a part): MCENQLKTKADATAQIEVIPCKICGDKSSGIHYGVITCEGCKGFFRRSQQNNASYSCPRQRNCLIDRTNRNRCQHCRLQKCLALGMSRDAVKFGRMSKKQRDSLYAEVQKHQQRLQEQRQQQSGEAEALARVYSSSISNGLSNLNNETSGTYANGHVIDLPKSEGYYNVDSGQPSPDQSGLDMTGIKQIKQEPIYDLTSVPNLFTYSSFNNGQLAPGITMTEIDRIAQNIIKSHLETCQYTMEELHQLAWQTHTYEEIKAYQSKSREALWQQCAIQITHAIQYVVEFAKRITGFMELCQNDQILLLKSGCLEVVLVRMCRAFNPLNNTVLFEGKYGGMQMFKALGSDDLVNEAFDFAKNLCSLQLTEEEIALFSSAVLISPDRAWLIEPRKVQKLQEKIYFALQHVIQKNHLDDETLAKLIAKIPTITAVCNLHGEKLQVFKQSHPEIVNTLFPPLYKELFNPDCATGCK
human Retinoic Acid Receptor beta (RARb), RARB (gene 5915), sequence (P10826 whole entry, looked up, the tested form may be a part): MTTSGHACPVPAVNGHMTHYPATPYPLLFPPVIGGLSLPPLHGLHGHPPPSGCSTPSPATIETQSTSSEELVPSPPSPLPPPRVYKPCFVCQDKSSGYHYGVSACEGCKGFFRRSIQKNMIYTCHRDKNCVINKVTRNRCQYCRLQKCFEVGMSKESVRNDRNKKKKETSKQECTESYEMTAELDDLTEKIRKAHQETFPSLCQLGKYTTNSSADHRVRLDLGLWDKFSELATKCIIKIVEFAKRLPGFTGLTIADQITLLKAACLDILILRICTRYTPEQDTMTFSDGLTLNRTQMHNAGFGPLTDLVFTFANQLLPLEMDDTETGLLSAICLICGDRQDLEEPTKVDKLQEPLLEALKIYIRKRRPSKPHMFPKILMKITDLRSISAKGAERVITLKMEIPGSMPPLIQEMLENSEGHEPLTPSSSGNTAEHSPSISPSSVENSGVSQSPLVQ
human RAR-related Orphan Receptor gamma (RORg), RORC (gene 6097), sequence (P51449 whole entry, looked up, the tested form may be a part): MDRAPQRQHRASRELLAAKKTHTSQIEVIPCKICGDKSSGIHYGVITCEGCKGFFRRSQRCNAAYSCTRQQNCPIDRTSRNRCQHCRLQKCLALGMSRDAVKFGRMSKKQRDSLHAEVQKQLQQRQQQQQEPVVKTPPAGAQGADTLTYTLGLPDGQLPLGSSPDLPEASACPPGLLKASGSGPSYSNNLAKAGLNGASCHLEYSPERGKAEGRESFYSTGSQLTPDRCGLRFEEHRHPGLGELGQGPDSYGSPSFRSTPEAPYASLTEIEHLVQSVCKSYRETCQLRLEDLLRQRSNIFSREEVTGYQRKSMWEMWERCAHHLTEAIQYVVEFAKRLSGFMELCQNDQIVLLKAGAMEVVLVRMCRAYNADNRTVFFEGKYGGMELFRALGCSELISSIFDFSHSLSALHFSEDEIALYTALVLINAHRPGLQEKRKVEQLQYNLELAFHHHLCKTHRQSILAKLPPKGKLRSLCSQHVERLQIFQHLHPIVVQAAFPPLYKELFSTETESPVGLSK
Nuclear receptor subfamily 1 group I member 2 (Homo sapiens), sequence (O75469 whole entry, looked up, the tested form may be a part): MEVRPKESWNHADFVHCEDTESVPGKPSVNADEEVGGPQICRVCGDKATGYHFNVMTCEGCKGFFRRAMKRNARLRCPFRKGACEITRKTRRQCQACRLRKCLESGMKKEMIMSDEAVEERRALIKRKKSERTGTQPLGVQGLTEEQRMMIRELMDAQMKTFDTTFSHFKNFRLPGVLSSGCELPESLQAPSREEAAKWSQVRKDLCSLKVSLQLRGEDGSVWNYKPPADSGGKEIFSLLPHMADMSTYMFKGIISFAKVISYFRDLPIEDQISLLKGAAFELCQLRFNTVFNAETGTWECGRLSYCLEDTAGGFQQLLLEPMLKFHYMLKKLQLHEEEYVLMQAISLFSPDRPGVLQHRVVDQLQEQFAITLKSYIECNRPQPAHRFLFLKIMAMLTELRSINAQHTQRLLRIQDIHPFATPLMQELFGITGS

As to `N#[N+]c1ccc2c(S(=O)(=O)[O-])cccc2c1O`, the outcome in [1], in [2] and in assay [3] was inactive.
Take `C1CN(SSN2CCOCC2)CCO1`: the compound was called inactive in assay [4] and in assay [5].
Regarding `O=C1CCCC(=O)O1`, the compound was classed as inactive in [6], in assay [5], in assay [2] and in assay [7].
With `NC(CO)(CO)CO`, the call in assay [6] and in assay [7] was inactive.
With `OCCc1ccncc1`, the call in assay [6], in [4] and in assay [2] was inactive.
Take `CC1(C)[C@H]2CC[C@]1(C)C(=O)C2`: the compound was classed as inactive in assay [6], in assay [5], in [7] and in assay [3].
Broadly, the AC50 is the concentration at which the activity in the assay is half-maximal. For `CCCCOCCOC(=O)COc1nc(Cl)c(Cl)cc1Cl`, in assay [4], the AC50 was 60.1 µM (active). Moreover, the call in assay [5] was inactive.
Take `COC(F)(F)C(F)(C(F)(F)F)C(F)(F)F`: the call in [6], in [2] and in assay [3] was inactive.
In the case of `C=C(C)[C@@H]1CCC2=CCC[C@@H](C)[C@]2(C)C1`, in assay [4], the compound was called inactive. The AC50 in assay [5] is 2.72 µM (active).
With `CCC(CC)C(=O)O`, the result in assay [6], in [2] and in assay [3] was inactive.
Take `O=[N+]([O-])C1(Br)COCOC1`: the call in [6], in assay [4] and in assay [3] was inactive.
As to `CC=CC(=O)N(CC)c1ccccc1C`, the compound was classed as inactive in assay [6], in assay [4], in assay [2] and in assay [7].
In the case of `Cc1cnc(NC(=O)C2=C(O)c3ccccc3S(=O)(=O)N2C)s1`, the outcome in [6], in assay [8], in [2] and in [3] was inactive. The AC50 in assay [4] is 40.4 µM (active).
`CC(=O)Oc1ccc(C)cc1`: the compound was called inactive in assay [6], in assay [4], in assay [2], in assay [7] and in [3].
Turning to `CCOC(=O)[C@H](C)O`, the outcome in assay [9], in [5], in [8], in assay [7] and in assay [3] was inactive.
`C=C(C)[C@H]1CC=C(C)CC1`: the compound was called inactive in assay [9], in assay [5], in assay [8], in [2], in [7] and in assay [3].
As to `CCC(CO)CO`, the compound was classed as inactive in assay [6], in [5], in [2], in assay [7] and in assay [3].
For the compound `CC(C)CC(O)Cc1ccccc1` (stereo not given), the result in assay [9], in [4] and in [5] was inactive.
For `Cc1cc(O)c(Cl)c(C)c1Cl`, the AC50 was 21.9 µM (active) in assay [4] and 26.4 µM (active) in assay [5].
Consider `Nc1ncn([C@@H]2O[C@H](CO)[C@@H](O)[C@H]2O)c(=O)n1`, for which the result in [9], in [4], in assay [5], in assay [8] and in [3] was inactive.
For the compound `O=Cc1ccc(CO)o1`, the compound was classed as inactive in [9] and in [7].
On to `CC(=O)[C@H]1[C@H](C#N)C[C@H]2[C@@H]3CC=C4C[C@@H](O)CC[C@]4(C)[C@H]3CC[C@@]21C`, for which the compound was classed as inactive in [6], in assay [5], in [2] and in [7].
For `O=C(O)c1cc2ccccc2nc1C(=O)O`, the result in [4] and in [5] was inactive.
`CCCC(=O)OCc1ccccc1`: the call in assay [9], in [7] and in assay [3] was inactive.
As for `COC(=O)C1=C(C)NC(C)=C(C(=O)OCC(C)C)C1c1ccccc1[N+](=O)[O-]` (stereo not given), the AC50 in [4] was 6.19 µM (active).
Consider `O=C1OC(=O)c2cc(Oc3ccc4c(c3)C(=O)OC4=O)ccc21`, for which the outcome in assay [6], in assay [7] and in assay [3] was inactive.
`CC(=O)OC(C)C`: the call in assay [9], in assay [4], in assay [5], in [8], in [7] and in [3] was inactive.
With `CC(=O)NS(=O)(=O)c1ccc(N)cc1`, the compound was called inactive in assay [9], in assay [5], in assay [7] and in assay [3].
Regarding `CCCCCCCCCCCCCCCCCC#N`, the result in assay [9], in assay [4], in [5], in assay [8], in assay [2] and in assay [7] was inactive. Also, the call in assay [3] was inactive.
As to `O=c1cc(-c2ccccc2)oc2ccccc12`, the compound was called inactive in [9], in [8] and in assay [3]. Moreover, the figures for the AC50 in assay [4] and in [5] were 1.1 µM (active) and 6.29 µM (active), respectively.
Take `CC(C)=CC1CC(C)CCO1` (stereo not given): the result in assay [9], in assay [7] and in assay [3] was inactive.
`CCCCC/C=C\CCC=O`: the AC50 in [4] was 53.6 µM (active). Also, the result in assay [5] was inactive.
In the case of `OC1OCCOC1O` (stereo not given), the call in [6], in assay [5] and in assay [2] was inactive.
Regarding `Cc1ccc(C(C)(C)C)cc1`, the call in assay [6], in assay [5], in [2], in assay [7] and in assay [3] was inactive.
With `Cc1cc(C)c(C(=O)O)c(C)c1`, the call in assay [9], in assay [4], in assay [5], in [2] and in assay [7] was inactive.
Consider `CC1=CC[C@H]2C[C@@H]1C2(C)C`, for which the compound was classed as inactive in [9], in [4], in [5], in assay [7] and in assay [3].
As for `COC=O`, the call in [6], in [5] and in assay [3] was inactive.
Take `Cn1c(=O)[nH]c2ncn(C)c2c1=O`: the compound was called inactive in [9], in assay [5] and in assay [2].
Turning to `O=C1C=CC(=O)O1`, the call in assay [9], in [2] and in assay [7] was inactive.
For the compound `O=c1cc[nH]c(=S)[nH]1`, the call in [4], in assay [5] and in assay [8] was inactive.
Take `O=S1(=O)OC(c2ccc(O)cc2)(c2ccc(O)cc2)c2ccccc21`: the call in assay [4], in assay [5] and in assay [3] was inactive.
As for `Nc1ccc(Cl)cc1Cl`, the compound was called inactive in [5], in [7] and in assay [3].
Turning to `CCOc1ccc(N)c([N+](=O)[O-])c1`, the result in assay [5] and in [3] was inactive.
For `CO[Si](CCC1CCC2OC2C1)(OC)OC` (stereo not given), the compound was called inactive in assay [4], in assay [7] and in [3].
On to `CC(=O)Nc1nnc(S(N)(=O)=O)s1`, for which the result in assay [2], in assay [7] and in assay [3] was inactive.
Turning to `CCCCCCCCCCOS(=O)(=O)O`, the AC50 in [4] is 22.6 µM (active). Further, the result in assay [5] and in [3] was inactive.
